# Most compounds without a hit are left out; they make up all but 1.3% or so of the library.
# SRC1 inh = human NCOA1 inhibition. Q15788. HEK293 GAL4-SRC1 luciferase reporter, luminescence. inhibition, % at 3.6 µM. actives 0.12% (n = 360,000);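 active = inhibition above the campaign mean plus 3 SD, with each screening campaign given its own cutoff, cut at about 60% in these data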
# COUP-TFII inh = NR2F2 (human) inhibition, primary screen; P24468; HEK293T NGFI-A luciferase reporter, luminescence; inhibition, % at 8.6 µM; actives 0.7% (n = 370,000); AID 686940;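 active = inhibition above a per-plate cutoff, mean inhibition of test wells between control levels plus 3 SD, cut at about 38% in these data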;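 note: cells cotransfected with COUP-TFII expression vector driving the NGFI-A reporter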
# Target sequence (P24468 whole entry, looked up): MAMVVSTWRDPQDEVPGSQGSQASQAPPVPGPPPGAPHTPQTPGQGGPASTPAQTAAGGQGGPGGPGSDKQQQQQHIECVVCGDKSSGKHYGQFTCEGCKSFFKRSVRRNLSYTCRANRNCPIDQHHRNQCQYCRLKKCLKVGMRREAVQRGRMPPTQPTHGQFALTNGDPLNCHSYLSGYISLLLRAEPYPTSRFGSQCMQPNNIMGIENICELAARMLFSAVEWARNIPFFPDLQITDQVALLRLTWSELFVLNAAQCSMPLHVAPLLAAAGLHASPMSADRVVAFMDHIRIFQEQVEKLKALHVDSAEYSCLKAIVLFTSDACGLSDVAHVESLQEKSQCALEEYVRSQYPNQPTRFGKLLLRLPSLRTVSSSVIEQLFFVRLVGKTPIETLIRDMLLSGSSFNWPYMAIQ
# Gli-Sufu block = Gli-Sufu pathway antagonism; Sufu-KO-LIGHT fibroblasts, Gli luciferase reporter luminescence; AID 588413; inhibition, % at 5 µM; actives 0.74% (n = 340,000);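 active = inhibition above about 55%, limit read from the data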
# NCOA3 inh = inhibitors of human steroid receptor coactivator 3 (SRC3). Q9Y6Q9. HEK293 GAL4-SRC3 luciferase reporter, luminescence. inhibition, % at 3.6 µM. actives 0.17% (n = 360,000);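 active = inhibition above a per-campaign cutoff, the mean of all compounds plus 3 SD, cut at about 60% in these data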;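 note: higher means less SRC3-driven luciferase light from the GAL4 reporter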
# LRH-1 inv ag = NR5A2 inverse agonism in reporter assay; actives 0.13% (n = 360,000); HEK293T StAR-luciferase reporter, LRH-1 transfected, 24 h; inhibition, % at 3.6 µM; AID 602396; O00482;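 active = inhibition above the mean inhibition of all tested compounds plus 3 SD, cut at about 73% in these data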
# NCOA2 inhibitor = human SRC2 (NCOA2) inhibition. Q15596. HEK293 GAL4-SRC2 luciferase reporter, luminescence. inhibition, % at 9 µM. actives 0.17% (n = 370,000). AID 651957;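 active = inhibition above the mean inhibition of all tested compounds plus 3 SD, set per campaign, cut at about 52% in these data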
# Gli-Sufu confirm = confirmation of Gli-SUFU pathway antagonists; shares compounds with Gli-Sufu block; Sufu-KO-LIGHT cells, Gli luciferase reporter, luminescence; inhibition, % at 5 µM; actives 40% (n = 2,500); AID 602428;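 active = mean inhibition at 5 µM reaching about 45%, limit read from the data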
# SufuKO cytotox = cytotoxicity counter-screen for Gli-SUFU antagonists; cytotoxicity, % at 5 µM; shares compounds with Gli-Sufu block; Sufu-KO-LIGHT cells cytotoxicity, ATP luminescence; actives 32% (n = 2,500); AID 651994;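 active = mean cytotoxicity at 5 µM above about 25%, limit read from the data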;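 note: cells exposed to compound overnight for roughly 16 to 18 hours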
# Wnt3a counter = counter-screen for Gli-SUFU antagonists: Wnt3a reporter inhibition; inhibition, % at 6.25 µM; AID 651995; actives 20% (n = 2,500); Wnt-LIGHT cells, Wnt3a-driven luciferase reporter, luminescence; shares compounds with Gli-Sufu block;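 active = mean inhibition above about 25%, limit read from the data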
# A number is an active result; . = inactive; / = no result shown.
SMILES,SRC1 inh,COUP-TFII inh,Gli-Sufu block,NCOA3 inh,LRH-1 inv ag,NCOA2 inhibitor,Gli-Sufu confirm,SufuKO cytotox,Wnt3a counter
CCSc1nc(N)c(C#N)c(-c2ccco2)c1C#N,.,.,89,.,.,.,.,.,.
CC[N+](C)(CC)CCC(c1ccccc1)C1CCCCC1 (stereo not drawn),.,.,56,.,.,.,50,.,.
C=CCCC(=O)N(Cc1ccccc1)c1ccccc1C(=O)Nc1cc(OC)ccc1OC,/,.,/,/,/,.,/,/,/
COc1ccc(CCNc2ncnc3cc(OC)c(OC)cc23)cc1OC,.,.,.,.,.,.,/,/,/
CCOC(=O)C1(CCc2ccccc2)CCN(Cc2cccc3nccnc23)CC1,.,.,.,.,.,.,.,.,.
CC1=C(C(=O)OC2CCCCC2)C(c2ccc(O)cc2)NC(=O)N1 (stereo not drawn),.,.,96,.,.,.,.,.,.
C=CCN(C)C(C#Cc1ccccc1)c1ccccc1C(F)(F)F (stereo not drawn),/,.,/,/,/,/,/,/,/
Nc1[nH]c(C(=O)c2ccccc2)c(-c2ccc(Br)cc2)c1C(=O)NCCCN1CCOCC1,/,.,/,/,/,/,/,/,/
COc1cccc(CC(=O)O[C@@H]2CCC[C@@]3(C(=O)N(Cc4ccccc4)c4ccccc43)[C@H]2NC(=O)CCc2ccccc2)c1,/,.,/,/,/,.,/,/,/
C[C@@H]1CN([C@H](C)CO)C(=O)c2cc(NC(=O)Nc3ccccc3)ccc2O[C@@H](C)CCCCO[C@H]1CN(C)S(=O)(=O)c1ccc(F)cc1,/,.,/,/,/,/,/,/,/
Cc1ccc(NC(=S)Nc2ccc(S(=O)(=O)N3CCOCC3)cc2)cc1S(=O)(=O)N1CCOCC1,.,.,.,.,.,.,.,.,.
CC(COc1cc(F)cc(F)c1)CN1CCC(C(O)(c2ccccc2)c2ccccc2)CC1 (stereo not drawn),/,.,/,/,/,.,/,/,/
C=CCN1[C@H](C#N)[C@@H](c2ccc(C#Cc3ccccc3OC)cc2)[C@H]1CO,/,.,/,/,/,.,/,/,/
O=c1c2ccccc2c2ccccc2c(=O)n1Cc1cccnc1,.,.,59.0,.,.,.,.,.,.
COc1ccc2c(C)cc(SCC(=O)c3ccc4c(c3)OCO4)nc2c1,.,.,63.5,.,.,.,.,.,.
O=C(NCc1ccccc1)C1CC2CCCC(C1)C2=O (stereo not drawn),.,.,94.4,.,.,.,.,.,.
Cc1c(CCOC(=O)C23CC4CC(CC(C)(C4)C2)C3)sc[n+]1Cc1ccccc1,.,.,.,.,.,.,56,.,.
CCn1c(=O)cc(SCC(=O)N2CCOCC2)c2ccccc21,.,.,.,.,.,.,/,/,/
CCCC(=O)NC(c1ccc(OC)c(OC)c1)c1cc(Cl)c2cccnc2c1O (stereo not drawn),.,.,.,.,.,.,/,/,/
CN(CCO)c1ccc2c(c1)Oc1ccccc1CN(Cc1cn(Cc3ccccc3C(F)(F)F)nn1)S2(=O)=O,/,.,/,/,/,.,/,/,/
C=CCN(CC#Cc1ccccc1)Cc1ccc(OC)cc1,/,.,/,/,/,.,/,/,/
NC(=S)n1[nH]c(-c2ccc([N+](=O)[O-])cc2)c(N=Nc2ccc(O)cc2)c1=O,.,.,.,.,.,.,/,/,/
CCCn1c(Sc2nc3c(c(=O)[nH]c(=O)n3C)n2CCC)nc2c1c(=O)[nH]c(=O)n2C,.,.,99,.,.,.,.,.,.
COc1ccc(-n2nc(C(=O)c3cccs3)cc(-c3nc4ccccc4[nH]3)c2=N)cc1,.,.,98,.,.,.,.,.,.
FC(F)Sc1ccc(-n2cc(-c3ccccc3)[n+]3c2CCC3)cc1,.,.,60.5,.,.,.,58.6,36.3,.
CCN(C(=O)CN1C(=O)COc2ccc(S(=O)(=O)N3CCOCC3)cc21)c1ccc(OC)cc1,.,.,.,.,.,.,.,.,.
CCOC(=O)CN1C(=O)[C@]2(OCCC=C[C@H]2C)c2ccccc21,/,.,/,/,/,.,/,/,/

# High-throughput results (PubChem)
